Laboratory results published in PubChem BioAssay AID1745849 (National Center for Advancing Translational Sciences (NCATS), 2022).
Screen size: about 2,100 compounds; about 320 (15%) were called active. Another 52% or so got no clear call; they are omitted. This is one part of the list. Unmarked numbers belong to inactive results. Calls follow the shape of the dose curve; as a rule, active = well fitted cell-killing curve with a large enough effect; inconclusive = small, poorly fitted or top-dose-only effect, or effect the other way; inactive = flat fitted curve, though single readings scatter.

Assay: Viability Counterscreen for CMV-Luciferase Assay of Inhibitors of ATXN expression; also: nearly all actives have a fitted effect of over 55% in size
Conditions: HEK-293 CMV-luciferase cells viability, protease fluorescence, 24 h; activity change, negative = cytotoxicity: at the top concentration
Method in brief: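 Luminescence read-out: SteadyGlo added, 5 min RT, measured in CMV-luciferase HEK-293 cells after 24 hr compound treatment (several concentrations). Viability counterscreen: 25 uM Gly-Phe-7-amino-4-trifluoromethylcoumarin, 30 min at 37 degree C, fluorescence ex 405/em 540 nm.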
% is scaled to controls: 0 for no effect and ±100 for the full control effect; potency is read from the fitted curve at half-maximal effect.

Row | Structure (SMILES) | activity change, negative = cytotoxicity | Potency
1 | COc1ccc(NC(=O)c2cc(-c3cc(Cl)ccc3OC)n[nH]2)cc1OC | – | 0.398 µM (active)
2 | CC1CCCCN1S(=O)(=O)c1ccc(C(=O)Nc2nnc(-c3ccccc3Cl)o2)cc1 (centres undefined) | -13.6% | –
3 | COc1cccc2c1C(=N)c1c(O)c3c(c(O)c1C2=O)CC(O)(C(C)=O)CC3OC1CC(N)C(O)C(C)O1 (centres undefined) | – | 1.26 µM (active)
4 | COc1ccc(C)cc1NC(=O)CSc1ccc(-c2ccccn2)nn1 | – | 12.6 µM (active)
5 | COc1cc(C=CC(=O)c2cc(OC)c(OC)c(OC)c2)cc(OC)c1OC | – | 10 µM (active)
6 | COc1ccc(-c2csc(NC(=O)c3ccccc3NS(=O)(=O)c3ccc(F)c(F)c3)n2)cc1 | – | 2.24 µM (active)
7 | CC(C)(O)C#Cc1ccc([C@@H]2C[C@H]3CN(c4ccccc4)C(=O)[C@]34CCCN24)s1 | – | 11.2 µM (active)
8 | O=C(Nc1ccc(NC(=O)c2ccc(Cl)cc2Cl)cc1)c1cccs1 | -25.7% [at 57.5 µM] | –
9 | Oc1c(C(Nc2cccc(C(F)(F)F)c2)c2cccnc2)ccc2cccnc12 (centres undefined) | -27.3% [at 57.5 µM] | –
10 | O=C(N/N=C\c1c(O)ccc2ccccc12)c1ccc(Cn2cccn2)o1 | 18.6% | –
11 | COc1ccccc1-n1c(-c2ccccc2)c[n+]2c1CCc1ccccc1-2 | – | 10 µM (active)
12 | CCc1nnc(NC(=O)c2ccc(S(=O)(=O)N(C)c3ccccc3)cc2)o1 | -10.5% | –
13 | CCOC(=O)c1c(NC(=O)COC(=O)c2ccccc2NC)sc(C(=O)N(C)C)c1C | -3.31% | –
14 | Cc1csc(NC(=O)COCC(=O)O)c1-c1nc2ccccc2s1 | -22.3% [at 57.5 µM] | –
15 | O=[N+]([O-])c1ccc(O)c(/C=N\N=C2c3ccccc3-c3ccccc32)c1 | – | 10 µM (active)
16 | Cc1nnc(SC(C)C(=O)Nc2ccc(Cl)cn2)n1Cc1ccccc1 (centres undefined) | -1.27% [at 57.5 µM] | –
17 | O=C(N/N=C/c1ccc([N+](=O)[O-])s1)c1ccccc1Br | – | 20 µM (active)
18 | COc1cc([N+](=O)[O-])cc(/C=N/NC(=O)c2ccc(NC(=O)c3ccc(C)cc3)cc2)c1O | – | 1.41 µM (active)
19 | CN(Cc1ccccc1)C(=O)c1ccc(Nc2nc(C(N)Cc3ccccc3)cs2)nc1 (centres undefined) | – | 10 µM (active)
20 | COCc1ccc(CN2CCC(C(=O)Nc3cccc(-c4cccc(Cl)c4)c3)CC2)o1 | – | 17.8 µM (active)
21 | CCOC(=O)c1cnc(-n2nc(C)cc2C)nc1NC1CCCC1 | -7.03% | –
22 | CC1=CC(C)(C)N2C(=O)C3(SCC(=O)N3c3ccc(F)cc3)c3cc(C)cc1c32 (centres undefined) | -24% | –
23 | CCN(CC)S(=O)(=O)c1ccc(C(=O)Nc2ccc(Cc3ccncc3)cc2)cc1 | 3.95% [at 57.5 µM] | –
24 | O=C(NNC(=O)C(c1ccccc1)c1ccccc1)c1ccccn1 | – | 10 µM (active)
25 | Cc1nnc(SCC(N)=O)n1CC1CCCO1 (centres undefined) | -21.6% [at 57.5 µM] | –
26 | COc1ccc(C)cc1Nc1nc(C)nc2sc(C)cc12 | -16.3% | –

Row | Structure (SMILES) | activity change, negative = cytotoxicity | Potency
27 | COc1ccccc1C(CCNCc1ccccc1)c1ccc(OC(C)C)cc1 (centres undefined) | -13.2% | –
28 | CCOc1ccc(C(=O)Nc2ccc(Cc3ccncc3)cc2)cc1Br | -12.6% [at 57.5 µM] | –
29 | NNc1ncnc2sc3c(c12)CCC3 | -10.3% [at 57.5 µM] | –
30 | COc1ccc(OCCNC(=O)C2(C)CCN2Cc2ccc3ccccc3c2)cc1 (centres undefined) | -24.8% [at 57.5 µM] | –
31 | COc1ccc2nc(C)c3c(c2c1)OC(C(C)(Cl)Br)C3 (centres undefined) | -24.3% | –
32 | Cc1cc(N/N=C/c2ccc(O)cc2O)nc(-n2nc(C)cc2C)n1 | – | 10 µM (active)
33 | CCn1c2ccccc2c2cc(/C=N/n3cnnc3)ccc21 | -23.3% | –
34 | COc1cccc(CN(C)C(=O)c2ccc(OCC(=O)Nc3cccc(C(F)(F)F)c3)c(OC)c2)c1 | – | 17.8 µM (active)
35 | Cc1ccc(C)n1-c1ccc(C(=O)N2CCC(C(N)=O)CC2)cc1 | -20.6% | –
36 | Cc1cc(C)n(-c2ccc(C(=O)N3CCN(S(=O)(=O)c4cccc(Br)c4)CC3)cc2)n1 | 3.92% | –
37 | Cc1sc2nc(CN3CCCC3)nc(N3CCC(C(N)=O)CC3)c2c1C | -6.87% [at 57.5 µM] | –
38 | CC(C)CCNC(=O)COc1cccc2c1OC(C)(C)C2 | 3.34% [at 57.5 µM] | –
39 | Cc1ccnc(NC(c2ccccc2)c2ccc3cccnc3c2O)c1 (centres undefined) | -17.1% [at 57.5 µM] | –
40 | O=C(CCCN1CCc2[nH]c3ccc(F)cc3c2C1)c1ccc(F)cc1 | -27.3% [at 57.5 µM] | –
41 | CCc1noc(C)c1C(=O)N1CCSC1=Nc1cccc(Cl)c1C | -14.3% [at 57.5 µM] | –
42 | CCn1c2ccccc2c2cc(NC(=O)COC(=O)c3cc(S(=O)(=O)N4CCCCC4)ccc3Cl)ccc21 | 12.4% | –
43 | O=C(CN1C(=O)c2ccccc2S1(=O)=O)c1ccc(Cl)cc1Cl | 6.64% [at 57.5 µM] | –
44 | CCCCn1c(SCC(=O)Nc2cc(C(F)(F)F)cc(C(F)(F)F)c2)nnc1C(CC)N(C)C (centres undefined) | -18.5% | –
45 | O=C(N/N=C(\Cc1ncc[nH]1)c1ccccc1)c1cccnc1 | -16.1% | –
46 | CC(C)Nc1nc(NC(C)C)nc(N(C#N)CCOc2ccc(Cl)cc2Cl)n1 | -13.3% | –
47 | CCc1c(C)nc2ncnn2c1N1CCC(C(=O)Nc2ccc(C)cc2)CC1 | 10.1% [at 57.5 µM] | –
48 | COc1ccc(NS(=O)(=O)c2ccc(NC(=O)c3ccc(CN4CCOCC4)cc3)cc2)cc1 | -22.5% [at 57.5 µM] | –
49 | CC(=O)c1sc(NC(=O)c2cc(-c3ccccc3)nn2-c2ccccc2)nc1C | 11.5% | –
50 | COc1c(C)cccc1C(=O)Nc1ccc(N2CCN(C(=O)c3ccccc3C)CC2)cc1 | – | 31.6 µM (active)
51 | c1ccc(COc2ncnc3c2ncn3CCCN2CCN(Cc3cccc4ccccc34)CC2)cc1 | – | 25.1 µM (active)
52 | CCc1cc(-c2[nH]ncc2-c2ccc(OC)cc2)c(O)cc1O | -18.3% | –

Row | Structure (SMILES) | activity change, negative = cytotoxicity | Potency
53 | Cc1cc(N2CCN(c3nc(-c4ccccc4)cs3)CC2)c2ccccc2n1 | -8.04% | –
54 | Cc1cc(N2CCN(C)CC2)ccc1NC(=O)c1ccc(-c2ccc(Cl)cc2)o1 | -20.4% [at 57.5 µM] | –
55 | COc1ccc2c(-c3ccc(S(N)(=O)=O)cc3)c(-c3ccc(S(C)(=O)=O)cc3)sc2c1 | -21.7% [at 57.5 µM] | –
56 | O=[N+]([O-])c1ccccc1S(=O)(=O)Nc1cccc2cccnc12 | – | 11.2 µM (active)
57 | O=C(Oc1c(CN2CCOCC2)cc(Cl)c2cccnc12)c1ccccc1F | 18.9% [at 57.5 µM] | –
58 | C(=N\NC(=Nc1ccccc1)c1ccccn1)/c1ccccn1 | -16.1% [at 57.5 µM] | –
59 | CCCc1ccc(O)c(N=Cc2cc(Br)cc(OCC)c2O)c1 | -3.44% [at 57.5 µM] | –
60 | OC(c1ccccc1)(c1nc(-c2ccc3ccccc3c2)cs1)C(F)(F)F (centres undefined) | 11% | –
61 | O=C(N/N=C/c1ccccc1O)/C(=C/c1ccccc1)CCO | -7.96% | –
62 | CC(C)(C)OC(=O)N1CCC(c2c(C(=O)NCC3CCN(C4CCCC4)C3)cnn2-c2cccc(Cl)c2)CC1 (centres undefined) | -29.1% | –
63 | CCOc1cc(CNCCO)cc(Br)c1OCc1ccccc1 | 2.53% [at 57.5 µM] | –
64 | Cc1cc(Oc2ccc(Cl)cc2)nc(-c2ccccn2)n1 | 9.12% [at 57.5 µM] | –
65 | Clc1ccc(COC(Cn2ccnc2)c2ccc(Cl)cc2Cl)c(Cl)c1 (centres undefined) | -29.7% | –
66 | COC(=O)c1sc(NC(=O)c2ccc(OC)cc2OC)nc1C | -8.55% [at 57.5 µM] | –
67 | COc1ccc(CNC(=O)Nc2nc(C(N)Cc3ccc(Cl)cc3)cs2)cc1 (centres undefined) | – | 22.4 µM (active)
68 | CCn1ccnc1CN1CCCC(C(=O)c2ccc3cc(OC)ccc3c2)C1 (centres undefined) | 4.36% | –
69 | O=C(CSc1nc2ncc(Cl)cc2[nH]1)Nc1cccc(F)c1 | -17.3% [at 57.5 µM] | –
70 | Cc1cc(NC(=O)CSc2nccn2-c2cccc(C)c2C)no1 | -8.06% | –
71 | CCC(C)(C)c1ccc(Oc2ccc(N)cc2)cc1 | 26.6% [at 57.5 µM] | –
72 | CCN(CC)CCn1nc2c3c(cccc3c1=O)-c1ccccc1-2 | – | 11.2 µM (active)
73 | COc1ccc(-c2cc(C3CCN(c4ccc(C(C)=O)cc4[N+](=O)[O-])CC3)[nH]n2)cc1 | – | 14.1 µM (active)
74 | CCCC(=O)NC(c1ccc(C(C)C)cc1)c1ccc2cccnc2c1O (centres undefined) | -20.8% | –
75 | CN(c1ccccc1)c1ccc(/C=N/NC(=O)CC#N)cc1 | -8.07% [at 57.5 µM] | –
76 | Cn1c(SCC(=O)N/N=C/c2ccc([N+](=O)[O-])s2)nnc1-c1ccccc1 | – | 20 µM (active)
77 | Cc1ccc(S(=O)(=O)/C(=C/Cl)NC(=O)c2ccccc2)cc1 | – | 17.8 µM (active)
78 | COc1ccc(/C=C/C(=O)Nc2cccc(S(=O)(=O)N3CCCC3)c2)cc1OC | 17.8% | –

Row | Structure (SMILES) | activity change, negative = cytotoxicity | Potency
79 | CC(C)c1cccc(C(C)C)c1Nc1cn[nH]c1 | -15.4% | –
80 | Cc1ccccc1SCC(=O)N1CCN(c2ccc(C(F)(F)F)cn2)CC1 | -1.97% | –
81 | O=C(Nc1cccc(S(=O)(=O)N2CCOCC2)c1)c1ccc2c(=O)n3c(nc2c1)CCCCC3 | -20.1% | –
82 | CCc1ccc(N(CC)C(=O)c2ccc3c(Cl)c4c(nc3c2)CCC4)cc1 | -27.5% | –
83 | O=C(N/N=C(\c1ccccc1)c1ccccn1)c1ccccc1Cl | – | 7.94 µM (active)
84 | CN(C)CCCN(C(=O)c1ccc(S(=O)(=O)N(C)Cc2ccccc2)cc1)c1nc2cc3c(cc2s1)OCO3 | – | 22.4 µM (active)
85 | Cc1ccc(F)cc1-c1cc2nc(NCCCN(C)C)n(C)c(=O)c2s1 | -13.1% [at 57.5 µM] | –
86 | CCOC(=O)N1CCN(S(=O)(=O)c2ccc(C(=O)NNc3nc4c(C)cc(C)cc4s3)cc2)CC1 | – | 1.58 µM (active)
87 | Cn1cc(SCC(=O)Nc2nc3ccccc3s2)c2ccccc21 | -20.3% | –
88 | COc1ccccc1/C=C/C(=O)OCC(=O)Nc1ccc(Cl)cn1 | -27.1% [at 57.5 µM] | –
89 | O=C(NC(c1ccccc1)c1c(O)ccc2ccccc12)c1ccccc1Cl (centres undefined) | -29.6% | –
90 | CC1CC2(C)Oc3ccccc3CC2C(C)C1CNCCCN(C)C (centres undefined) | – | 35.5 µM (active)
91 | COc1ccc(-c2csc(Nc3ccc(S(N)(=O)=O)cc3)n2)cc1OC | -22.9% [at 57.5 µM] | –
92 | COc1ccc(-c2sc3ccc(OC)cc3c2-c2ccc(O)cc2)cc1 | -12.9% | –
93 | COc1ccc(-n2nc(C(=O)NCC(=O)Nc3cccc(Cl)c3)c3ccccc3c2=O)cc1OC | -8.61% [at 57.5 µM] | –
94 | O=C(CP(=O)(c1ccccc1)c1ccccc1)N/N=C/c1cc(Br)cc(Br)c1O | 4.95% | –
95 | O=C(NC(=S)N1CCN(c2ccc(F)cc2)CC1)c1cccs1 | -10.7% | –
96 | O=c1[nH]c(CN2CCN(c3ncccn3)CC2)nc2c(Br)cc(Br)cc12 | 13.6% | –
97 | CCSc1nc2ccccc2n1C(=O)/C=C\c1ccc(OC)c(OC)c1 | – | 4.47 µM (active)
98 | O=C(Nc1cccc(Br)c1)Oc1cccc2cccnc12 | -12.5% [at 57.5 µM] | –
99 | O=C(c1ccco1)N(CCCN1CCOCC1)c1nc(-c2ccc(Cl)cc2)cs1 | 6.96% | –
100 | CC1Sc2ccc(S(=O)(=O)CCC(=O)N3CCN(c4cccc(Cl)c4)CC3)cc2NC1=O (centres undefined) | -24.1% [at 57.5 µM] | –
101 | O=C(Nc1ccc(N2CCN(C(=O)c3ccco3)CC2)c(Cl)c1)c1cccs1 | – | 28.2 µM (active)
102 | CCc1cc2c(N3CCN(c4nnc(CC)s4)CC3)ncnc2s1 | -8.2% | –
103 | COc1ccccc1CNc1nc(NCc2ccc(NC(C)=O)cc2)c2sccc2n1 | -1.81% | –
104 | Cn1c(S(=O)(=O)c2ccc([N+](=O)[O-])cc2)nc(Br)c1Br | -1.8% | –
